Screens as filed in PubChem.
The list is not random: actives were taken first. Their share in the collection is about 21%.
Pf growth 48h = inhibits P. falciparum growth in the first generation, 48 h. P. falciparum luciferase growth in erythrocytes, 48 h. Potency, µM (series often up to 28.7 µM), inactives show top-dose activity change, negative = inhibition, hits mostly inhibitors. 310,000 compounds, 5.9% hits; further: potency means the concentration at half of the fitted maximal effect; on the % scale 0 is the no-effect control and ±100 the full control effect
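Compounds are pin-transferred into medium, infected erythrocytes (2% hematocrit, 0.1% parasitemia final) are added, and plates sit one parasite generation at 37 C in 5% CO2. Detection reagent is then added and luminescence measured.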
Pf growth 96h = inhibits malaria parasite growth, 96 h | P. falciparum luciferase reporter growth, 96 h | Potency, µM (series often up to 28.7 µM), inactives show top-dose activity change, negative = inhibition, most hits filed as inhibitors | 320,000 compounds, 6.9% hits | AID 504834; further: potency means the concentration at half of the fitted maximal effect; on the % scale 0 is the no-effect control and ±100 the full control effect
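Cell-based qHTS: luciferase-tagged P. falciparum in erythrocytes (2% hematocrit, 0.05% parasitemia final) incubated with compounds for 96 hours, 37 C, 5% CO2; luciferase detection reagent then added and luminescence measured.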
Giardia FBPA inh = inhibitors of Giardia lamblia fructose-1,6-bisphosphate aldolase. A8B2U2. purified Giardia FBPA. Potency, µM (titrated, usually from 59.6 µM), for the others: at the top dose activity, negative = inhibition, usual class: inhibitors. 290,000 compounds, 0.71% hits. AID 2451; further: potency means the concentration at half of the fitted maximal effect; on the % scale 0 is the no-effect control and ±100 the full control effect; nearly all actives have a fitted effect of over 55% in size
Target sequence (A8B2U2 whole entry, looked up): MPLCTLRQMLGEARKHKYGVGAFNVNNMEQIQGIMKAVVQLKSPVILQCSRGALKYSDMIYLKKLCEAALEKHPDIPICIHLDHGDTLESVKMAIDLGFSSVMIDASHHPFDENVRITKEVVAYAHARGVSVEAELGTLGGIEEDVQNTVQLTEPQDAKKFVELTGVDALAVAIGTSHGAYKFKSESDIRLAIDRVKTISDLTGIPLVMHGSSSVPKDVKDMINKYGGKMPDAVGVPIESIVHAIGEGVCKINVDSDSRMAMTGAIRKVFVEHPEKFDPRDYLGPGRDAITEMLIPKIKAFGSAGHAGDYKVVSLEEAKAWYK
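40 nM FBPA preincubated 10 min at RT with compound (up to 57.5 uM final), then substrate plus GAPDH/TPI/NAD/arsenate coupling and diaphorase/resazurin added. Fluorescence read after 20 min at RT, 525/598 nm.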
Shiga inhibitor = blocks Shiga toxin action in Vero cells | Vero cells, Shiga toxin protein synthesis inhibition reporter | inhibition, % at 38.7 µM | 290,000 compounds, 9.2% hits; in the data active means inhibition mostly above about 28%, no sharp cut-off; inactive means mostly below about 43%; further: 0% is about no effect
NS1 function inh = influenza NS1 inhibition | Potency, µM (series often up to 46.1 µM), for inactives: top-dose activity, positive = more growth | 270,000 compounds, 0.4% hits; calls by dose curve; further: potency means the concentration at half of the fitted maximal effect; actives are rising curves; nearly all actives have a fitted effect of over 50% in size
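Growth recovery, yeast-based: influenza A NS1 expressed in S. cerevisiae causes slow growth, and suppressors are detected by OD600. The parent strain without NS1 is used as positive control.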
CHX counter = counter-screen for Shiga toxin inhibitors: cycloheximide protein synthesis inhibition. cell reporter, cycloheximide protein synthesis inhibition counterscreen. max response, %. 300,000 compounds, 12% hits; in the data active means max response mostly above about 13%, no sharp cut-off; inactive means mostly below about 14%; further: read at 38.3 µM for the half of the compounds with a filed dose; 0% is about no effect
* hit, by the source's call; i = inactive; u = inconclusive; x = no result shown; [ ] = dose if it differs, or a comment. Unless noted, the call rests on the fitted dose curve; in most records, active means well fitted curve in the direction sought with a large enough effect; inconclusive means small, poorly fitted or top-dose-only effect, or another doubt; inactive means no such curve, though single readings can be large; an effect the other way counts as inactive or inconclusive.

SMILES	Pf growth 48h	Pf growth 96h	Giardia FBPA inh	Shiga inhibitor	NS1 function inh	CHX counter
O=S(=O)(Nc1cccnc1)c1cccc2cccnc12	x	x	x	x	11%	x
CCC1(C)CC(c2nc(-c3ccc(OC)cc3)cs2)CCS1 (stereo unspecified)	-12%	6%	-9%	-6	-15%	1
Clc1ccc(-c2cnn3c(-c4ccncc4)ccnc23)cc1	i	277%	4%	89*	x	35*
CCN(CC)S(=O)(=O)c1ccc(N2CCOCC2)c(NC(=O)c2cccc3ccccc23)c1	u	u	0%	-5	u	-4
N#Cc1ccccc1COC(=O)CCCC1=NS(=O)(=O)c2ccccc2N1	-9%	u	x	15	-1%	1
CCc1nc(Nc2ccccc2)c2nnn(Cc3ccccc3)c2n1	37%	10µM*	-1%	-14	-11%	1
C=CCOc1ccc(/C=N/O)cc1Cl	40%	3.3µM*	4%	50*	-1%	20*
Cc1ccccc1C(=O)O/N=C(\N)c1ccccc1	6%[0.00184 µM]	4%	-4%	28	-54%	21*
COC(=O)N/N=C(\C)c1ccco1	6%	-10%	2%	2	x	2
Cc1ccc(C)c(Cn2nc3c4ccccc4n(Cc4ccccc4)cc-3c2=O)c1	13µM*	10%	2%	-4	2%	-7
CSc1ccccc1C(=O)N1CCc2ccccc2C1	8%[5.75 µM]	32%	-9%	46	x	16*
CC(C)(C)c1cc(C(=O)NNC(=O)Nc2ccccc2)n(Cc2ccccc2)n1	5.2µM*	9.3µM*	2%	-2	0%	0
COc1ccc(CCNC(=O)C(NS(=O)(=O)c2cccc3nsnc23)C(C)C)cc1OC (stereo unspecified)	-8%	2%	x	-2	-3%	16
COc1ccc(-n2ncc3c2CC(C)(C)CC3NC(=O)c2cnc(C)cn2)cc1 (stereo unspecified)	0%	u	11%	-3	-7%	11
CC(NC(=O)/C=C/c1ccccc1[N+](=O)[O-])C1CC2CCC1C2 (stereo unspecified)	u	u	2%	-3	-6%	-6
O=C(c1cnccn1)N1CCC2(CCCN(c3ccccc3)C2)CC1	x	x	0%	x	x	x
CCCCCn1c(=O)[nH]c2cc(C(=O)NCCN3CCCCC3C)ccc2c1=O (stereo unspecified)	12µM*	u	8%	-1	0%	-8
COc1ccc(S(=O)(=O)NC2CCCC2)cc1Cl	13%	66%	x	18	-9%	3
CCOc1cc(/C=C2/C(=N)N3C(=NC2=O)SN=C3S(=O)(=O)C(C)C)ccc1OC(=O)c1ccco1	-8%	8.3µM*	x	3	-5%	-1
COc1ccc(-c2noc(CSc3ccccc3)n2)cc1OC	49%	33%	-2%	67*	-12%	39*
COC(=O)c1[nH]c2ccc(Br)cc2c1NC(=O)CN1CCN(C2CCCCC2)CC1	u	2.6µM*	-4%	-28	-6%	-9
COC(=O)C1=C(C)NC(=O)/C1=C\c1cc(C)n(-c2ccccc2F)c1C	u	61%	u	-16	3%	-3
COc1ccc(C(CNC(=O)c2ccc(S(=O)(=O)N(C)C)cc2)N2CCCC2)cc1 (stereo unspecified)	10µM*	u	-1%	-4	13%	4
Cc1ccc(NC(=O)COC(=O)CCC(=O)c2cccs2)c(Br)c1	3%	23%	x	x	x	x
CCOC(=O)c1c(CNCCN(CC)CC)n(C)c2cc(Br)c(OC)cc12	x	-5%	-17%	-13	-5%	-3
SMILES	Pf growth 48h	Pf growth 96h	Giardia FBPA inh	Shiga inhibitor	NS1 function inh	CHX counter
Cc1ccc(C)c(S(=O)(=O)N2CCN(C(=O)CCc3nc4ccccc4c(=O)[nH]3)CC2)c1	u	10µM*	x	x	x	x
CCOC(=O)C1=C(N)OC2=C(C(=O)CCC2)C1c1ccc(C)s1 (stereo unspecified)	10%	x	-15%	80*	-7%	44*
O=C(NO)c1ccc(C(=O)N(C2CCCCC2)C2CCCCC2)cc1	3.3µM*	6%	u	32	-99%	-3
CN(C)CCCNc1cc(-c2ccccc2)nc2cc(-c3cccc(F)c3)nn12	u	-14%	10%	-33	-5%	-9
COc1ccc(NC(=O)CS(=O)(=O)c2ccccc2Cl)cc1	40%	42%	5%	29	-4%	16*
CCCCCCC(CC(=O)NCc1cccnc1)CC(=O)NCc1cccnc1	97%	u	8%	-5	0%	2
CCCN1CCN(C(=O)Nc2ccc(C(=O)OCC)cc2)CC1	x	-29%	10%	30	2%	12*
Cn1c(CNC(=O)c2ccccc2F)cc2ccccc21	6%	86%	-6%	-2	11%	16*
Nc1nc2nccc(-c3ccc(Cl)cc3)n2n1	u	x	u	42*	-236%	44*
COc1ccc(C(=O)Nc2c(-c3ccccc3)nc3ccccn23)c(OC)c1	u	34%	1%	-8	2%	9
CN1CCN(c2ncc3nc(-c4cccc(C#N)c4)c(=O)n(C[C@H]4CCCO4)c3n2)CC1	x	x	-3%	x	x	x
CN1CCC(OC(=O)c2ccccc2)CC1	-2%	-19%	-21%	-3	9%	2
COc1ccc(C(=O)Nc2c(C(C)(C)C)nn(C)c2C(C)(C)C)cc1	8%	50%	6%	-5	-4%	1
Cn1c(CC(=O)NNC(=O)c2ccccc2[N+](=O)[O-])nc2ccccc21	-5%	-22%	x	x	x	x
CC1(C)Cc2c(c(-c3ccco3)nc3sc4c(NCC5CCCO5)ncnc4c23)CO1 (stereo unspecified)	-2%	u	-5%	-14	9%	-5
O=c1c2ccccc2nnn1CSc1nnc(-c2ccco2)o1	-3%	1.2µM*	6%	38	-18%	20*
COc1cc(C(=O)O[C@H]2C/C(C)=C/CC/C(C)=C/[C@@H](O)C2C(C)C)ccc1O (stereo partly specified)	x	x	-1%	-2	x	11
Cc1nn(-c2ccccc2)c(N2CCCC2)c1/C=N/NC(=O)c1cc(-c2cccnc2)nc2ccccc12	12µM*	u	0%	-12	19%	-4
CO[C@H]1O[C@H](C)[C@@H](O)C[C@H]1NC(=O)OCc1ccccc1	26%	-21%	u	-8	3%	4
O=C(/C=C(\O)c1ccccc1)c1ccccc1O	x	x	10%	x	x	x
CC(C)(C)NC(=S)NNC(=O)c1ccc2ncccc2c1	44%	-56%	-1%	47*	2%	21*
